Laboratory results from PubChem BioAssay.
Values without a mark were called inactive.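 How the source made its calls: active means inhibition at or above 50% relative to wild type and mutant plate controls; inactive means inhibition below 50%.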

Experiment: loss of swimming-algae plug formation – whole organism, Chlamydomonas reinhardtii, WT vs cilia-less mutant, absorbance, 96-well, primary screen (AID 463189);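 further: 0% = wild type cc124 cells in DMSO and 100% = ciliumless bld1 mutant cells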
Details: Chlamydomonas reinhardtii gravitaxis, OD600 absorbance, 2 days; at 10 µM; stronger effect = higher value

| SMILES | inhibition [%] |
| --- | --- |
| NC(=O)CNCCC(c1ccccc1)c1ccccc1 | -2.16 |
| CN(C)CCC(c1ccccc1)c1ccccn1 (configuration not stated) | 7.99 |
| NCCNC(=O)c1ccc(Cl)cc1 | 5.46 |
| COc1ccc2[nH]cc(CCNC(C)=O)c2c1 | 13.5 |
| CCCCCCCCCCCCCCSCC(=O)O | 7.96 |
| CC(C(=O)O)c1cccc(C(=O)c2ccccc2)c1 (configuration not stated) | -4.65 |
| O=C(CCc1ccc(O)cc1)c1c(O)cc(O)cc1O | -0.519 |
| Nc1c(S(=O)(=O)O)cc(Nc2ccc(Nc3nc(Cl)nc(Nc4ccc(S(=O)(=O)O)cc4)n3)c(S(=O)(=O)O)c2)c2c1C(=O)c1ccccc1C2=O | 8.09 |
| CCCCC#Cc1nc(N)c2ncn([C@@H]3O[C@H](C(=O)NCC)[C@@H](O)[C@H]3O)c2n1 | -3.94 |
| O=S(=O)(NCCNC/C=C/c1ccc(Br)cc1)c1cccc2cnccc12 | 19.5 |
| CCCCN1CCC(COC(=O)c2cc(Cl)c(N)c3c2OCCO3)CC1 | -6.29 |
| COc1cc(NS(C)(=O)=O)ccc1Nc1c2ccccc2nc2ccccc12 | -1.97 |
| O=c1cc(O)cc(/C=C/c2ccc(O)c(O)c2)o1 | -6.22 |
| NCCc1ccc(O)c(O)c1 | -0.97 |
| COc1ccc(CCN(C)CCc2ccc(OC)c(OC)c2)cc1OC | 11.9 |
| Nc1c2c(nc3ccccc13)CCCC2 | -5.5 |
| CC1=C(/C=C/C(C)=C/C=C/C(C)=C\C(=O)O)C(C)(C)CCC1 | -3.51 |
